According to PMC7862700, “An all-to-all approach to the identification of sequence-specific readers for epigenetic DNA modifications on cytosine”:

What follows are sequences tested against T1, SPDEF (Homo sapiens, UniProt O95238 1-335) (assay: DAPPL (digital affinity profiling via proximity ligation, sequencing); 10 mM Tris-HCl pH 7.5, 50 mM NaCl, 1 mM DTT, 4% glycerol, room temperature, 30 min; GST-TFs on glutathione beads, 16-mer random dsDNA library, 0.1% formaldehyde crosslink after washing; high values mean tight binding). Details: protein: recombinant; tags: N-terminal GST; dsDNA, one strand shown.
T1 sequence: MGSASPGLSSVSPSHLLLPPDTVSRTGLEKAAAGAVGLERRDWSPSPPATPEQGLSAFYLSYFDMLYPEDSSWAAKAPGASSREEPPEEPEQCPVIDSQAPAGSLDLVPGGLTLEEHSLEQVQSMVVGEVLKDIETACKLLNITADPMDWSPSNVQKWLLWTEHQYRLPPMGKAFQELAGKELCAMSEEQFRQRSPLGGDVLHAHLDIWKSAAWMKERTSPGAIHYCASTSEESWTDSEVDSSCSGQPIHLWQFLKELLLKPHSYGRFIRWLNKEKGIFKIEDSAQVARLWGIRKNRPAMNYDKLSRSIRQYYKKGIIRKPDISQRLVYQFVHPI
How it was run: (§1)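 The binding signal reported is, for every hexamer, its read frequency for a factor over its read frequency for the tag-only sample. Reads came from pools of yeast-expressed, GST-fused human transcription factors on glutathione beads, barcoded with DNA and mixed with that sample, which were incubated with 200 nmole of a random double-stranded 16-mer DNA library in Tris/NaCl/DTT/glycerol buffer at room temperature for 30 min. After washing, the pools were crosslinked with 0.1% formaldehyde, proximity-ligated with BsaI/T4 ligase for 1 h at 37 °C, PCR-amplified and sequenced on an Illumina NextSeq500.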

Row | Sequence | binding signal
1 | TAAGGT | 1.15 fold enrichment (6-mer frequency, TF over GST control)
2 | AAAAGT | 1.12 fold enrichment (6-mer frequency, TF over GST control)
3 | GTTAAG | 1.05 fold enrichment (6-mer frequency, TF over GST control)
4 | TAGAAT | 1.07 fold enrichment (6-mer frequency, TF over GST control)
5 | GCGTTC | 1.02 fold enrichment (6-mer frequency, TF over GST control)
6 | CTGCCA | 1.15 fold enrichment (6-mer frequency, TF over GST control)
7 | CCCCGA | 1.05 fold enrichment (6-mer frequency, TF over GST control)
8 | GCACTC | 1.22 fold enrichment (6-mer frequency, TF over GST control)
9 | AAACTG | 1.02 fold enrichment (6-mer frequency, TF over GST control)
10 | TAGTCC | 1.2 fold enrichment (6-mer frequency, TF over GST control)
11 | TGATAT | 1.18 fold enrichment (6-mer frequency, TF over GST control)
12 | TCGCAC | 1.05 fold enrichment (6-mer frequency, TF over GST control)
13 | GAAACT | 1.13 fold enrichment (6-mer frequency, TF over GST control)
14 | GGAATT | 1.16 fold enrichment (6-mer frequency, TF over GST control)
15 | TCTGGG | 1.07 fold enrichment (6-mer frequency, TF over GST control)
16 | AGTAAT | 1.1 fold enrichment (6-mer frequency, TF over GST control)

Each sequence was assayed against T2, ETV7 (Homo sapiens, UniProt Q9Y603 1-341) in the same assay as above. Details: protein: recombinant; tags: N-terminal GST; dsDNA, one strand shown.
T2 sequence: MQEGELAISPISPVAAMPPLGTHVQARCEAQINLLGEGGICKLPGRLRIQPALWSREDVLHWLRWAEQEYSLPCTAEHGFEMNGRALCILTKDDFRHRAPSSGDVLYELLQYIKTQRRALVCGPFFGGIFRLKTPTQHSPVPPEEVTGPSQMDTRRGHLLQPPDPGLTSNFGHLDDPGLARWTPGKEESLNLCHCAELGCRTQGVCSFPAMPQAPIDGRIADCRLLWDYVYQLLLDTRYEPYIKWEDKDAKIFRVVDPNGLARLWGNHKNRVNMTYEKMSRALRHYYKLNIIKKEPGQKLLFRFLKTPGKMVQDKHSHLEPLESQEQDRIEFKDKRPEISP
How it was run: as §1

Row | Sequence | binding signal
17 | TGTACC | 1.26 fold enrichment (6-mer frequency, TF over GST control)
18 | ATCCAA | 1.19 fold enrichment (6-mer frequency, TF over GST control)
19 | TGAATG | 1.21 fold enrichment (6-mer frequency, TF over GST control)
20 | GGTTTA | 1.15 fold enrichment (6-mer frequency, TF over GST control)
21 | GTTCGA | 1.13 fold enrichment (6-mer frequency, TF over GST control)
22 | AGGAAA | 1.46 fold enrichment (6-mer frequency, TF over GST control)
23 | CCGACA | 1.13 fold enrichment (6-mer frequency, TF over GST control)
24 | GCCGAT | 1.12 fold enrichment (6-mer frequency, TF over GST control)
25 | TGATCA | 1.14 fold enrichment (6-mer frequency, TF over GST control)
26 | AGTTAA | 1.01 fold enrichment (6-mer frequency, TF over GST control)
27 | CTGAAG | 1.07 fold enrichment (6-mer frequency, TF over GST control)
28 | AGGTTT | 1.08 fold enrichment (6-mer frequency, TF over GST control)
29 | TTATTA | 1.11 fold enrichment (6-mer frequency, TF over GST control)
30 | TAGTAA | 1.16 fold enrichment (6-mer frequency, TF over GST control)
31 | TACTGG | 1.12 fold enrichment (6-mer frequency, TF over GST control)
32 | TTTGAG | 1.1 fold enrichment (6-mer frequency, TF over GST control)
33 | GTTAAT | 1.07 fold enrichment (6-mer frequency, TF over GST control)
34 | TGTACG | 1.09 fold enrichment (6-mer frequency, TF over GST control)
35 | AACTTG | 1.08 fold enrichment (6-mer frequency, TF over GST control)

Row | Sequence | binding signal
36 | TCCCAG | 1.16 fold enrichment (6-mer frequency, TF over GST control)
37 | CGATAT | 1.11 fold enrichment (6-mer frequency, TF over GST control)
38 | TAAGGT | 1.04 fold enrichment (6-mer frequency, TF over GST control)
39 | AAAAGT | 1.16 fold enrichment (6-mer frequency, TF over GST control)
40 | GTTAAG | 1.02 fold enrichment (6-mer frequency, TF over GST control)
41 | TAGAAT | 1.13 fold enrichment (6-mer frequency, TF over GST control)
42 | GCGTTC | 1.23 fold enrichment (6-mer frequency, TF over GST control)
43 | CTGCCA | 1.08 fold enrichment (6-mer frequency, TF over GST control)
44 | CCCCGA | 1.06 fold enrichment (6-mer frequency, TF over GST control)
45 | GCACTC | 1.28 fold enrichment (6-mer frequency, TF over GST control)
46 | AAACTG | 1.13 fold enrichment (6-mer frequency, TF over GST control)
47 | TAGTCC | 1.13 fold enrichment (6-mer frequency, TF over GST control)
48 | TGATAT | 1.03 fold enrichment (6-mer frequency, TF over GST control)
49 | TCGCAC | 1.03 fold enrichment (6-mer frequency, TF over GST control)
50 | GAAACT | 1.31 fold enrichment (6-mer frequency, TF over GST control)
51 | GGAATT | 1.15 fold enrichment (6-mer frequency, TF over GST control)
52 | TTCGGC | 1.19 fold enrichment (6-mer frequency, TF over GST control)
53 | TCTGGG | 1.07 fold enrichment (6-mer frequency, TF over GST control)
54 | AGTAAT | 1.19 fold enrichment (6-mer frequency, TF over GST control)
